About 83,000 compounds went through this panel and 20% of them were active in at least one assay; those are over-represented in the sample as a whole.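 Single-concentration screen, 48 h exposure, 96-well plates. Endpoint: percent growth. Below 10 = active.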 Activity calls are given as the source filed them.
Experiments:
Experiment in all cases: NCI-60 one-dose screen, 48 h (100 = growth as untreated, 0 = no growth, -100 = all killed)
Conditions in all cases: 10 µM unless noted
[1] = test system: SR leukemia
[2] = test system: RPMI-8226 leukemia
[3] = test system: OVCAR-8 ovarian
[4] = test system: OVCAR-5 ovarian
[5] = test system: OVCAR-4 ovarian
[6] = test system: SK-OV-3 ovarian
[7] = test system: IGROV1 ovarian
[8] = test system: OVCAR-3 ovarian
[9] = test system: HS 578T breast
[10] = test system: NCI/ADR-RES ovarian

Measured: growth

COc1cccc(-c2nn(-c3ccccc3)cc2-c2ccnc(NCCCN)c2)c1
inactive: [2] 44% | [3] 62% | [4] 95.8% | [5] 63.8% | [6] 70.9% | [7] 54.4% | [8] 29.2% | [9] 43.6% | [10] 25%
active: [1] -10.5%

Cc1cc2nc3c4cc(N)ccc4n(CCN(C)C)c3nc2cc1C
inactive: [3] 13.7% | [4] 18.5% | [5] 14.6% | [6] 18.4% | [8] 22.3% | [9] 41.8%
active: [1] -0.184% | [2] -7.46% | [7] 3.64% | [10] 2.88%

CCN1CCN(C(=O)[C@@]2(C)CC[C@]3(C)CC[C@]4(C)C(=CC(=O)[C@@H]5[C@@]6(C)CC[C@H](OC7C[C@@H](O)[C@@H](O)C(C)O7)C(C)(C)[C@@H]6CC[C@]54C)[C@@H]3C2)CC1 (stereo not given in full)
active: [1] -4.66% | [2] -25.7% | [4] 9.86% | [5] 0.113%
inactive: [3] 12.3% | [6] 113% | [7] 26.5% | [8] 105% | [9] 87.5% | [10] 47%

COc1cccc(-c2nn(-c3ccccc3)cc2-c2ccnc(NCCNS(=O)(=O)c3cccc(F)c3)c2)c1
active: [1] 9.17%
inactive: [2] 23.7% | [3] 20.2% | [4] 64.9% | [5] 31.1% | [6] 46.6% | [7] 38% | [8] 40.4% | [9] 40.2% | [10] 22.1%

O=C1C(=O)c2ccccc2C(O)=C1CCCc1ccc(C2CCCCC2)cc1
inactive: [1] 35.6% | [2] 21.1% | [3] 51.4% | [4] 61.7% | [5] 58.2% | [6] 56.6% | [7] 51.3% | [8] 18% | [9] 53.4% | [10] 42.8%

C=C(C)[C@@H]1CC[C@]2(C)CC[C@]3(C)[C@H](CC[C@@H]4[C@@]5(C)CCCNC(C)(C)[C@@H]5CC[C@]43C)[C@@H]12
active: [1] 1.2%
inactive: [2] 30.1% | [3] 84.1% | [4] 107% | [5] 94.5% | [6] 113% | [7] 94% | [8] 76.2% | [9] 101% | [10] 97.3%

CCCCCCCC(=O)SCC/C=C/[C@@H]1CC(=O)NCc2cccc(n2)CN(Cc2ccc(Cl)cc2)CC(=O)N[C@@H](C(C)C)C(=O)O1
active: [1] 8.39% | [2] 8.51% | [3] -0.619% | [4] -5.64% | [6] -24.5% | [8] 3.13% | [9] -5.68%
inactive: [5] 28% | [7] 10.9% | [10] 13%

Nc1c(C(=O)Nc2c(Cl)cccc2Cl)sc2nc3c(cc12)CCCC3
inactive: [1] 12% | [2] 93.4% | [3] 84.9% | [4] 105% | [5] 89.9% | [6] 83.3% | [7] 79.5% | [8] 64% | [9] 82.3% | [10] 60.8%

CC1(C)NC2=C(C(Nc3cccnc3)N1)C(c1ccc([N+](=O)[O-])cc1)C(C(=O)c1ccc(N=[N+]=[N-])cc1)O2 (stereo not given)
inactive: [1] 102% | [2] 115% | [3] 101% | [4] 97.6% | [5] 117% | [6] 108% | [7] 104% | [8] 110% | [9] 102% | [10] 109%

N#CC1=C(N)Oc2ccc3ccccc3c2C1c1ccccc1 (stereo not given)
active: [10] 8.41%
inactive: [1] 25.1% | [2] 21.8% | [3] 49.8% | [4] 55.8% | [5] 73.6% | [6] 47.2% | [7] 25.5% | [8] 18.4% | [9] 23.8%

CC(C)=CCC[C@](C)(O)[C@H]1CC[C@]2(C)[C@@H]1CC[C@@H]1[C@@]3(C)C/C(=C/c4cccc([N+](=O)[O-])c4)C(=O)C(C)(C)[C@@H]3CC[C@]12C
inactive: [1] 72.7% | [2] 59.9% | [3] 77.5% | [4] 94.1% | [5] 82.5% | [6] 109% | [7] 107% | [8] 89.7% | [9] 93.3% | [10] 101%

COC(=O)[C@]12CC[C@@H](C)[C@H](C)[C@@H]1C1=CC[C@@H]3[C@@]4(C)C[C@@H](OC(C)=O)[C@H](OC(C)=O)[C@@](C)(COC(C)=O)[C@@H]4[C@H](O)C[C@@]3(C)[C@]1(C)CC2
inactive: [3] 16.9% | [4] 34.6% | [5] 19.3% | [7] 36.7% | [8] 15% | [9] 35.9% | [10] 10.5%
active: [1] 2.75% | [2] 5.96% | [6] 2.45%

COc1ccc(-c2n/c(=C\c3c(O)[nH]c4ccc(OC)cc34)cc3c2=Nc2ccccc2-3)cc1
active: [1] 7.13% | [2] -38.5% | [5] -42.1% | [8] -57.5% | [10] 4.41%
inactive: [3] 11.8% | [4] 135% | [6] 114% | [7] 98.3% | [9] 26.1%

N#C/C(=C\c1ccc(-c2ccc(Cl)cc2)o1)c1nc(-c2ccco2)cs1
active: [5] 4.22%
inactive: [1] 95% | [2] 64.7% | [3] 97.5% | [4] 61.8% | [6] 90.9% | [7] 68.1% | [8] 106% | [9] 102% | [10] 97.4%

N#CCCCCCn1c2ccccc2c2c3c(c4c5ccccc5n(CCCCCC#N)c4c21)C(=O)N(O)C3=O
inactive: [1] 42.9% | [2] 37.7% | [3] 69.4% | [4] 109% | [5] 93.4% | [6] 71.2% | [7] 75.2% | [8] 96.1% | [9] 92.7% | [10] 85.9%

COc1cc2nc(Cl)nc(Nc3cccc(C(=O)/C=C/c4ccc(Cl)cc4)c3)c2cc1OC
active: [2] 0.0429%
inactive: [1] 10.4% | [3] 78.9% | [4] 85.5% | [5] 70.8% | [6] 89% | [7] 68.3% | [8] 48.8% | [9] 101% | [10] 65.7%

O=C(CCCCCn1c2ccccc2c2c3c(c4c5ccccc5[nH]c4c21)C(=O)N(O)C3=O)N1CCOCC1
active: [1] 8.26% | [7] -26.5%
inactive: [2] 14.9% | [3] 41.7% | [4] 116% | [5] 64.5% | [6] 70.4% | [8] 40.9% | [9] 66.5% | [10] 73.7%

Cc1ccnc2c(OCc3ccccc3)cccc12
inactive: [1] 101% | [2] 99.2% | [3] 115% | [4] 93.1% | [5] 72.2% | [6] 112% | [7] 87.5% | [8] 92.8% | [9] 92.2% | [10] 86.1%

COC(=O)[C@]12CC[C@@H](C(/C=C/c3cccnc3)=N/O)[C@@H]1[C@H]1CC[C@@H]3[C@@]4(C)CC(=C/c5cccnc5)/C(=N/O)C(C)(C)[C@@H]4CC[C@@]3(C)[C@]1(C)CC2
active: [2] 1.81%
inactive: [1] 11.4% | [3] 39% | [4] 60.6% | [5] 40.8% | [6] 64.7% | [7] 16.9% | [8] 37.4% | [9] 78.6% | [10] 33.6%

Cn1cnc2c1c(=O)n(CCC(=O)Nc1ccc(F)cc1)c(=O)n2C
inactive: [1] 102% | [2] 101% | [3] 102% | [4] 101% | [5] 109% | [6] 91.2% | [7] 107% | [8] 115% | [9] 106% | [10] 109%

COc1ccc(C2C(C#N)=C(N)Oc3c2sc2c(F)cccc32)cc1 (stereo not given)
active: [8] -4.86% | [10] 6.69%
inactive: [1] 11.6% | [2] 11.8% | [3] 25.9% | [4] 69.3% | [5] 65.7% | [6] 20.7% | [7] 30.6% | [9] 42.4%

CCCCN1CCCCn2c1nc1c2c(=O)n(C)c(=O)n1C
inactive: [1] 87.6% | [2] 103% | [3] 95.5% | [4] 117% | [5] 107% | [6] 110% | [7] 106% | [8] 102% | [9] 100% | [10] 99.9%

Cc1cc(Cl)nc(N(CCNc2ccnc3cc(Cl)ccc23)Cc2ccco2)n1
active: [1] -3.12% | [2] -30.7% | [8] -41.2%
inactive: [3] 45.3% | [4] 80.5% | [5] 53.1% | [6] 123% | [7] 38.3% | [9] 79.2% | [10] 44.5%

COc1cccc(-c2nn(-c3ccccc3)cc2-c2ccnc(NCCCNS(=O)(=O)c3ccc(C(F)(F)F)cc3)c2)c1
active: [1] -13.1%
inactive: [2] 13.3% | [3] 30.7% | [4] 50.1% | [5] 33.5% | [6] 37.7% | [7] 39.6% | [8] 36% | [9] 38.7% | [10] 22.8%

COC(=O)[C@]12CC[C@@H](C)[C@H](C)[C@@H]1C1=CC[C@@H]3[C@@]4(C)C[C@@H](O)[C@H](O)[C@@](C)(CO)C4=CC[C@@]3(C)[C@]1(C)CC2
active: [1] -24.8% | [2] -15.2% | [3] -22.9% | [4] -66% | [5] -55.5% | [6] -5.82% | [7] -40% | [8] -61.8% | [9] -35.1% | [10] -45.6%

From PubChem BioAssay (NCI)
